Results: PubChem BioAssay AID588549 (Broad Institute, 2011)
About 780 (0.22%) of roughly 360,000 compounds were called active. This is one part of a sample in which actives are shown more often than they occur. Unmarked numbers belong to inactive results. No stated cut-off is given here; in the data, active means inhibition above about 8.5% (passing the limit was not always enough); inconclusive means no clear call, values can overlap the other calls.

Tested on: Mycobacterium tuberculosis FadD28 fatty-acid-AMP ligase
Experiment: inhibitors of FadD28 bisubstrate probe binding, primary screen, biochemical, fluorescence polarization, single point (AID 588549)
Conditions: at 12.5 µM, hits give high values

Compared with CN(CC#CCC(c1ccccc1)c1ccccc1)C(C)(C)C, COc1ccccc1OCCC(=O)OCC(=O)NCc1ccccc1 is higher in inhibition: -4.42% for the first, -1.13% for the second.

Going from O=C(NCCc1ccco1)c1ccc(OCc2cn3ccccc3n2)cc1 to Cc1cc(-c2ccc(C)c(S(=O)(=O)NC(C)Cc3ccco3)c2)on1 (stereo unspecified), the inhibition rises from -3.83% to -1.87%.

Compared with Cc1ccccc1-c1csc(C(O)c2cccc(Cl)c2)n1 (stereo unspecified), Cc1cccc(C)c1NC(=O)CS(=O)CC(=O)N1CCN(c2ccccc2)CC1 (stereo unspecified) is higher in inhibition: -5.7% for the first, 0.692% for the second.

First: CN(C(=O)CN1C(=O)CCSc2ccc(S(=O)(=O)N3CCCC3)cc21)c1ccccc1
Second: O=c1/c(=C/c2ccc(CNS(=O)(=O)c3ccccc3)o2)sc2n1CCN=2
The inhibition of the first is higher: -0.827% for the first, -4.15% for the second.

Compared with CC1=CC2=NC(=O)CC(C)(C(=O)N(CC(=O)NC(C)(C)C)Cc3ccccc3)N2C=C1 (stereo unspecified), CSc1ccc(CN2CCC2(C)C(=O)Nc2ccc(C)c(O)c2)cc1 (stereo unspecified) is lower in inhibition: 0.336% for the first, -2.96% for the second.

Going from COc1cc(-c2nnn(CC(=O)NCc3ccccc3)n2)cc(OC)c1OC to CC(C)CC(N=C1NC(C)(C)Cc2ccccc21)C(=O)O (stereo unspecified), the inhibition falls from 0.0025% to -3.18%.

Compared with CCc1ccc(-c2cc(C)no2)cc1S(=O)(=O)NCCc1ccc(S(N)(=O)=O)cc1, CO[C@@H]1[C@@H](OC(N)=O)[C@@H](O)C(Oc2ccc3c(O)c(NC(=O)c4ccc(O)c(CC=C(C)C)c4)c(=O)oc3c2C)OC1(C)C (stereo partly specified) is lower in inhibition: -1.2% for the first, -2.46% for the second.

Going from Cc1ccc(NC(=O)CSCC(=O)NC2CCCCC2)cc1 to CS/C(=C\[N+](=O)[O-])Nc1ccc(C)cc1, the inhibition rises from 1.13% to 2.23%.

First: Cc1ccc(N2CCN(S(=O)(=O)N(C)C)CC2)cc1Cl
Second: CCNC(=O)NC(=O)C(C)OC(=O)C1CCN(S(=O)(=O)c2ccccc2F)CC1 (stereo unspecified)
The inhibition of the first is higher: 0.0335% for the first, -0.363% for the second.

Going from CCCn1c(=S)[nH]c2ccc(C(F)(F)F)cc21 to CCCC(=O)Nc1ccc2c(c1)nc1n2CCSC1, the inhibition rises from -2.34% to -0.77%.

Compared with Cc1nn(C(C)CC(=O)O)c(C)c1C (stereo unspecified), CC(C)CNC(=O)C(=O)NCC(c1ccc2c(c1)OCO2)N1CCOCC1 (stereo unspecified) is lower in inhibition: -1.05% for the first, -1.64% for the second.

CCCCN1C(=O)C(CC(=O)NCc2cccs2)CC(C(=O)N2CCOCC2)=C1C (stereo unspecified) gave an inhibition of -1.02%.

COc1cccc2c1C(=O)c1c(O)c3c(c(O)c1C2=O)CC(O)(C(C)=NNC(=O)c1ccc(Cl)c(Cl)c1)CC3OC1CC(N)C(O)C(C)O1 (stereo unspecified) was tested, and the inhibition was 59.5% (active).
COc1cc(C(=S)NCc2ccccc2)cc(Br)c1O was tested, and the inhibition was 11% (active).
With Cc1cc(-c2ccc(C)c(S(=O)(=O)Nc3ccc(S(N)(=O)=O)cc3)c2)on1 the inhibition was 14.4% (active).
